TEAD-YAP inh = TEAD-YAP interaction inhibition; HEK-TIYL cells, TEAD-Gal4/YAP UAS-luciferase luminescence; hit rate 1.4% among 640,000; inhibition, % at 9.12 µM; AID 1259422; in the data active means inhibition above about 32%
MITF inh = human MITF inhibition, primary screen; AlphaScreen MITF homodimerization, bead proximity signal; inhibition, % at 2.6 µM; hit rate 0.91% among 650,000; in the data active means inhibition above about 50%
GPR151 ag = activates the human receptor GPR151; Q8TDV0; PathHunter beta-arrestin GPR151 cells, luminescence; activation, % at 11.2 µM; hit rate 1% among 650,000; AID 1508602; in the data active means activation above about 4.9%
FBW7 act = activators of human E3 ligase FBW7. AID 1259310. normalized activity (activation), % at 26.1 µM. AlphaScreen FBW7–phospho-cyclin E peptide binding, activator screen. hit rate 0.13% among 650,000. Q969H0; in the data active means normalized activity above about 1.9%;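 further: purified mutant Fbw7 with reduced substrate affinity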
Target sequence (Q969H0 whole entry, looked up): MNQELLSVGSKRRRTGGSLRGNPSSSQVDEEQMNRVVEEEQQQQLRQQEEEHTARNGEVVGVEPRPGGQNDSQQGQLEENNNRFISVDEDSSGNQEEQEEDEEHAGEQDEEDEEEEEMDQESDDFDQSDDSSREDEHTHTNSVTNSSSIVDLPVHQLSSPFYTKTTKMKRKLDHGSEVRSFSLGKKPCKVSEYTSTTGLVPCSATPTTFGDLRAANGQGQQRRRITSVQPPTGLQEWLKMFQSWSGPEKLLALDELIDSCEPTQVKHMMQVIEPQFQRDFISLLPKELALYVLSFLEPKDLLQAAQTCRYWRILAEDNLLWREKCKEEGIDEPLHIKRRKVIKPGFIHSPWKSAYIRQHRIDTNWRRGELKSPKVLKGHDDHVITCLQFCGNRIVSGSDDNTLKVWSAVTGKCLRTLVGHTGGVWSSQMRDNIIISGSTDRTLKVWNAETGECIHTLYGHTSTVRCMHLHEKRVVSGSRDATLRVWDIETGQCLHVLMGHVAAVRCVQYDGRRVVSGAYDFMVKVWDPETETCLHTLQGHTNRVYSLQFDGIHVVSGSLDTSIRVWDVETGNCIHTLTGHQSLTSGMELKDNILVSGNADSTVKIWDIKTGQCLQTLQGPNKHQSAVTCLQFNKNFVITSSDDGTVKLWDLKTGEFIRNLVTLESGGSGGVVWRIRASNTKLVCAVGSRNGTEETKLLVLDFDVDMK
GPR151 confirm = human GPR151 activation, confirmation screen; shares compounds with GPR151 ag; GPR151 PathHunter beta-arrestin cells, luminescence, 90 min; % of EA-reagent control over plate median; activation, % at 11.2 µM; 6,700 tested, under 10 active; AID 1508609;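 active means mean percent activation across replicates above the confirmation screen cutoff of 4.91%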
GPR119 counter = counter-screen for GPR151 activators: effect on human GPR119; activation, % at 11.2 µM; shares compounds with GPR151 ag; GPR119 PathHunter beta-arrestin cells, luminescence, 90 min; 0 = compound-well median, 100 = enzyme-acceptor control; hit rate 0.3% among 6,700;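 active means mean percent activation in the counterscreen above 29.09%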;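 further: counterscreen on off-target GPR119 to flag nonselective hits from the GPR151 activator screen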
Each line names hits and unclear results; the compound was inactive in the other large screens (follow-up assays come after a bar, where shown); ! = not active in a repeat. Shown are actives, neighbours in structure and some others; about 3.4% of the full set was active somewhere.

Cc1c(Cl)cccc1NC(=O)CSc1ncnc2c1sc1ccccc12	GPR151 ag 12 | GPR151 confirm inactive | GPR119 counter inactive
COc1cc(Nc2cc(-c3ccc(C(N)=O)cc3)nc(N)n2)cc(OC)c1OC	GPR151 ag 12 | GPR151 confirm inactive | GPR119 counter inactive
O=C(c1ccco1)N1CCc2ccc(NC(=O)C3(c4ccccc4)CCOCC3)cc21	GPR151 ag 8.4 | GPR151 confirm inactive | GPR119 counter inactive
CC1CCCC(C)N1C(=O)C1C2C=CC(C2)C1C(=O)O (stereo unspecified)	none
CCOc1cc(C2C(C(=O)OC)=CN(CCOC)C=C2C(=O)OC)cc([N+](=O)[O-])c1O	GPR151 ag 6.0 | GPR151 confirm inactive | GPR119 counter inactive
O=C(Nc1c(F)cc(F)cc1Br)c1ccncc1	none
O=C(Nc1ccc2ncsc2c1)c1ccc(F)cc1	none
CCCN(C=O)/N=C/c1ccc([N+](=O)[O-])cc1	none
COc1ccc(C2=NS(=O)(=O)N(C)C(C(=O)N(C)C3CCCCC3)=C2)cc1	GPR151 ag 11 | GPR151 confirm inactive | GPR119 counter inactive
COc1ccc2nc3sc(C(=O)Nc4cccc(C(C)=O)c4)c(N)c3cc2c1	GPR151 ag 5.3 | GPR151 confirm inactive | GPR119 counter inactive
NC1=[N+](CC(=O)c2ccc(Cl)cc2)CCC1	none
Cc1ccc(NC(=O)NC23CC4CC(CC(C4)C2)C3)cc1	GPR151 ag 5.6 | GPR151 confirm inactive | GPR119 counter inactive
O=C(NCCCc1ccncc1)C1CC12CCN(C(=O)c1cc(-c3ccccc3)no1)CC2 (stereo unspecified)	GPR151 ag 6.1 | GPR151 confirm inactive | GPR119 counter inactive
CC(C)N1CCC(=NNC(=O)c2ccc(C(C)(C)C)cc2)CC1	GPR151 ag 6.7 | GPR151 confirm inactive | GPR119 counter inactive
O=C(Nc1ccc([N+](=O)[O-])cc1)/C(=C/c1ccccc1)NC(=O)c1ccccc1	GPR151 ag 7.3 | GPR151 confirm inactive | GPR119 counter inactive
COc1ccc(CNc2ccc3ncc(-c4ccc(O)c(OC)c4)n3n2)cc1	none
CCNc1nc(NCC)n2c(SCC(=O)Nc3ccccc3C)nnc2n1	GPR151 ag 6.8 | GPR151 confirm inactive | GPR119 counter inactive
NC(=O)c1c(NC(=O)CCSc2ccccc2)sc2c1CCCC2	none
O=C(COC(=O)c1cccc(S(=O)(=O)NCC(F)(F)F)c1)c1ccccc1	GPR151 ag 5.6 | GPR151 confirm inactive | GPR119 counter inactive
CC(C)N(C(=O)CN1C(=O)CSc2ccccc21)C(C)C	none
COC1CCCC(C(=O)NC2CC3(CCCC3)Oc3ccccc32)C1 (stereo unspecified)	none
CCOC(=O)c1cnc(SCCCc2ccccc2)nc1N	none
c1ccc(-c2nnc(-c3ccccn3)nc2-c2ccccc2)cc1	none
CCCNC(=O)CSc1nc2ccccc2n1CC(=O)NC1CCCC1	GPR151 ag 7.8 | GPR151 confirm inactive | GPR119 counter inactive
C=CCOC(=O)C1=C(C)NC(C)=C(C(=O)OCC=C)C1c1cn(-c2ccccc2)nc1-c1ccc(Br)cc1	GPR151 ag 5.0 | GPR151 confirm inactive | GPR119 counter inactive
Cn1cccc1/C=C1\SC(=S)NC1=O	GPR151 ag 5.1 | GPR151 confirm inactive | GPR119 counter inactive
C/C(=N/NS(=O)(=O)c1ccc(C)cc1)c1c(O)c2ccccc2oc1=O	GPR151 ag 5.4 | GPR151 confirm inactive | GPR119 counter inactive
Cc1ccccc1Oc1nc2c(C)cccn2c(=O)c1/C=C(\C#N)C(=O)NC1CCCC1	none
CCOC(=O)C1CCN(Cc2ccc([N+](=O)[O-])s2)CC1	none
O=C(Cc1ccc(Br)cc1)OCC(=O)c1cccc([N+](=O)[O-])c1	none
Cc1ccc(C)c(NC(=O)CN2CCC(c3nc4ccccc4[nH]3)CC2)c1	GPR151 ag 6.0 | GPR151 confirm inactive | GPR119 counter inactive
FC(F)Oc1ccc(Nc2nccc(-c3cncc(N4CCOCC4)c3)n2)cc1	none
COC(=O)c1ccc(NS(=O)(=O)c2ccc(OC)cc2)cc1	none
Cc1ccc(-n2nnnc2SCc2ccccc2F)cc1C	none
Cc1cccc(NS(=O)(=O)c2cn(C)c(=O)n(C)c2=O)c1	GPR151 ag 5.9 | GPR151 confirm inactive | GPR119 counter inactive
O=C(NCc1cccc(C(F)(F)F)c1)C1CCN(c2ccc(Nc3ccccc3)nn2)CC1	none
COc1ccccc1OCc1nc2ccc(-c3cn[nH]c3)cc2c(=O)[nH]1	none
N#C/C(=C\c1cccs1)C(=O)Nc1ccc([N+](=O)[O-])cc1Br	GPR151 ag 6.4 | GPR151 confirm inactive | GPR119 counter inactive
CSc1ccccc1NC(=O)c1ccc(N2CC3CC(C2)c2cccc(=O)n2C3)c(NC(=O)/C=C/c2ccccc2)c1 (stereo unspecified)	none
COc1ccc(C(=O)Nc2nnc(S(=O)(=O)N3c4ccc(C)cc4CC3C)s2)cc1 (stereo unspecified)	none
COc1cc(/C=N/NCCO)ccc1OC(=O)c1cccs1	none
O=C(NCc1ccco1)/C(=C\c1ccc(Br)cc1)NC(=O)c1ccccc1	GPR151 ag 7.0 | GPR151 confirm inactive | GPR119 counter inactive
CSc1cccc(NC(=S)N(Cc2ccccc2)Cc2cccs2)c1	GPR151 ag 6.5 | GPR151 confirm inactive | GPR119 counter inactive
O=C1N=C(SCC(=O)N2CCCCC2)NC(=O)C1Cc1ccccc1 (stereo unspecified)	none
COc1ccc(C(=O)NC(C)c2nnc(SCC(=O)Nc3ccccc3)n2C)cc1 (stereo unspecified)	GPR151 ag 9.6 | GPR151 confirm inactive | GPR119 counter inactive
c1ccc(CN2CCC(N3CCN(C4CCN(Cc5ccccc5)CC4)CC3)CC2)cc1	none
CN(CC(=O)Nc1ccc(C(N)=O)cc1)Cc1ccc(C(C)(C)C)cc1	none
CC(C)(C)C(=O)COC(=O)CCC(=O)c1cccs1	GPR151 ag 6.1 | GPR151 confirm inactive | GPR119 counter inactive
Cn1nccc1Nc1ccc(N2CCC(C(=O)NCc3cccc(C(F)(F)F)c3)CC2)nn1	GPR151 ag 5.2 | GPR151 confirm inactive | GPR119 counter inactive
Fc1cccc(-c2cnn3c(NCCc4cccnc4)ccnc23)c1	none
CCN(C(=S)NCCOC)c1cccc2ccccc12	GPR151 ag 14 | GPR151 confirm inactive | GPR119 counter inactive

Source: PubChem BioAssay
